Test results reported in PubChem BioAssay (NCI).
This is part of a sample that, as a whole, favours compounds with a hit. Of some 83,000 tested, about 20% had one in any assay.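 Growth was measured after 48 h exposure to one concentration of compound in 96-well plates. Values under 10 count as active.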 Unmarked numbers belong to inactive results. The source made the active and inactive calls.

These molecules were tested on SW-620 colon (assay: NCI-60 one-dose screen, 48 h (100 = growth as untreated, 0 = no growth, -100 = all killed)). Conditions: 10 µM unless noted.

SMILES | growth
Clc1cccc(CNc2c3ccccc3nc3ccccc23)c1 | 12%
CC(C)(C)c1ccc(OC(=O)Nc2ccccc2)cc1 | 106%
O=C(/C=C/c1ccco1)c1ccccc1O | 99.7%
CC(C)CC(=O)C(CCc1ccccn1)C(C)C (stereo unspecified) | 104%
Cc1nn(-c2ccccc2)c2nc3c(nc12)C1=NCCN1C(c1ccc(Cl)cc1)N3 (stereo unspecified) | 76.6%
Cc1cc([N+](=O)[O-])c(C)cc1N | 104%
O=C1/C(=C/c2cc(F)cc(F)c2)Cc2cc(F)cc(F)c21 | 99.2%
N/C(=N\OC(=O)c1ccccc1)C(C(=O)NOC(=O)c1ccccc1)C1CCCCC1 (stereo unspecified) | 82.1%
CCN(CC)CCNC(=O)C(F)(F)C(F)(F)C(F)(F)F | 104%
O=C(Nc1ccncc1)C(=O)c1cn(S(=O)(=O)c2cccc(Cl)c2F)c2ccccc12 | 59.6%
CC(=O)Oc1c(Cl)c(Cl)c(Cl)c(Cl)c1Cl | 102%
COc1cnc2c(c1)C(=O)c1c-2n(CCCN2CCNCC2)c(=O)c2cc(Cl)ccc12 | -84.5% (active)
Cc1cc(C#Cc2ccc(C(C)(C)C)cc2)ccc1-n1c(/C=C/c2c(Cl)cccc2Cl)nc2ccccc2c1=O | 85.5%
CS(=O)(=O)c1ccc(C(=O)N/N=C/c2ccccc2Cl)cc1 | 97.3%
O=C(/C=C/c1ccccc1)c1c[nH]c2ccccc2c1=O | -6.91% (active)
COC(=O)[C@H](Cc1cn(C)cn1)NC(=O)[C@H](CC(C)C)NC(=O)Nc1cc(C(F)(F)F)cc(C(F)(F)F)c1 | -43.6% [100 µM] (active)
CS(=O)(=O)c1ccc(C(=O)N/N=C/c2ccccc2O)cc1 | 43.3%
CCCCCCCCCCCCCC | 104%
C[Si](C)(C)C(c1ccccc1)c1ccccc1 | 101%

SMILES | growth
C=CCN1C(=O)/C(=c2\sc3n(c2=O)C2C(NN=3)N(CC)C(=O)N2CC)c2ccccc21 (stereo unspecified) | 30.9%
CNC1=C([N+](=O)[O-])C(c2ccccc2O)C(C#N)=C(c2cccs2)O1 (stereo unspecified) | 99.9%
NS(=O)(=O)c1ccc(CCn2c(SCC(=O)N/N=C/c3cccnc3)nc3ccccc3c2=O)cc1 | 96.7%
O=[N+]([O-])c1ccc(Sc2nc(Cl)nc(NC3CCCC3)n2)cc1 | -63.1% [100 µM] (active)
COC(=O)OC1C(O[C@H]2C[C@H]3[C@@H]4CC=C5C[C@@H](O)CC[C@]5(C)[C@H]4CC[C@]3(C)[C@H]2[C@H](C)C(=O)CCC(C)C)OCC(O)C1OC1OCC(O)C(O)C1OC(=O)c1ccc(OC)cc1 (stereo partly specified) | -55.9% (active)
CCCCCCCCCCCC1=NC(C)(C)CN1CC(C)O (stereo unspecified) | 52%
O=C(C(=O)N1CCCC1)c1cn(CCCn2cc(C(=O)C(=O)N3CCCC3)c3cc(Br)ccc32)c2ccc(Br)cc12 | 85.5%
Cc1c(C(N)=O)sc2ncn(CC(=O)NN=C3CCCCC3)c(=O)c12 | 97.4%
Fc1ccc(-c2nc(-c3ccc(-c4nc5ccc(F)cc5[nH]4)cc3)no2)cc1 | 64.7%
Cc1cc2nc(CN)[nH]c2cc1C | 108%
N=C(N)c1ccc(-c2ccc(-c3cccs3)s2)cc1F | -62.8% (active)
Oc1c(C(Nc2cccc3ccccc23)c2ccccc2)ccc2cccnc12 (stereo unspecified) | 37.6%
CSc1ccc(/C=C2\C=C(CC(=O)NCc3ccc(C(=O)c4ccccc4)cc3)c3cc(F)ccc32)cc1 | 9.98% (active)
CCN(CC)c1ccc(/C=N/N=C(N)N)cc1 | 19.3%
CC(=O)O[C@@H]1CC2C(C)(C)CCCC2(C)C2=C1C(=O)C(C(C)C)=CC2=O (stereo partly specified) | -52.5% (active)
c1ccc(CCn2cccc2)nc1 | 117%
c1ccc(-c2nnn(-c3ccccc3)n2)cc1 | 113%
Cc1csc(N/N=C/c2ccncc2)n1 | 103%
COc1ccccc1CNCCCN1C(=O)c2ccc3c4c(ccc(c24)C1=O)C(=O)N(CCCCNCCCN)C3=O | -25% (active)

What follows are molecules tested on MCF7 breast in the same assay as above. Conditions: 10 µM unless noted.

SMILES | growth
Clc1cccc(CNc2c3ccccc3nc3ccccc23)c1 | 0.909% (active)
CC(C)(C)c1ccc(OC(=O)Nc2ccccc2)cc1 | 110%
O=C(/C=C/c1ccco1)c1ccccc1O | 41.3%
CC(C)CC(=O)C(CCc1ccccn1)C(C)C (stereo unspecified) | 104%
Cc1nn(-c2ccccc2)c2nc3c(nc12)C1=NCCN1C(c1ccc(Cl)cc1)N3 (stereo unspecified) | 35.3%
Cc1cc([N+](=O)[O-])c(C)cc1N | 90.9%
O=C1/C(=C/c2cc(F)cc(F)c2)Cc2cc(F)cc(F)c21 | 56.7%
N/C(=N\OC(=O)c1ccccc1)C(C(=O)NOC(=O)c1ccccc1)C1CCCCC1 (stereo unspecified) | 65.6%
CCN(CC)CCNC(=O)C(F)(F)C(F)(F)C(F)(F)F | 108%
O=C(Nc1ccncc1)C(=O)c1cn(S(=O)(=O)c2cccc(Cl)c2F)c2ccccc12 | 35.2%
CC(=O)Oc1c(Cl)c(Cl)c(Cl)c(Cl)c1Cl | 93.8%
COc1cnc2c(c1)C(=O)c1c-2n(CCCN2CCNCC2)c(=O)c2cc(Cl)ccc12 | -74.9% (active)
Cc1cc(C#Cc2ccc(C(C)(C)C)cc2)ccc1-n1c(/C=C/c2c(Cl)cccc2Cl)nc2ccccc2c1=O | 85.9%
CS(=O)(=O)c1ccc(C(=O)N/N=C/c2ccccc2Cl)cc1 | 93.3%
O=C(/C=C/c1ccccc1)c1c[nH]c2ccccc2c1=O | 10.6%
COC(=O)[C@H](Cc1cn(C)cn1)NC(=O)[C@H](CC(C)C)NC(=O)Nc1cc(C(F)(F)F)cc(C(F)(F)F)c1 | -86.5% [100 µM] (active)
CS(=O)(=O)c1ccc(C(=O)N/N=C/c2ccccc2O)cc1 | 22.5%
CCCCCCCCCCCCCC | 91.1%
C[Si](C)(C)C(c1ccccc1)c1ccccc1 | 106%

SMILES | growth
C=CCN1C(=O)/C(=c2\sc3n(c2=O)C2C(NN=3)N(CC)C(=O)N2CC)c2ccccc21 (stereo unspecified) | 16.6%
CNC1=C([N+](=O)[O-])C(c2ccccc2O)C(C#N)=C(c2cccs2)O1 (stereo unspecified) | 92.3%
NS(=O)(=O)c1ccc(CCn2c(SCC(=O)N/N=C/c3cccnc3)nc3ccccc3c2=O)cc1 | 79.6%
O=[N+]([O-])c1ccc(Sc2nc(Cl)nc(NC3CCCC3)n2)cc1 | -84.9% [100 µM] (active)
COC(=O)OC1C(O[C@H]2C[C@H]3[C@@H]4CC=C5C[C@@H](O)CC[C@]5(C)[C@H]4CC[C@]3(C)[C@H]2[C@H](C)C(=O)CCC(C)C)OCC(O)C1OC1OCC(O)C(O)C1OC(=O)c1ccc(OC)cc1 (stereo partly specified) | -8.41% (active)
CCCCCCCCCCCC1=NC(C)(C)CN1CC(C)O (stereo unspecified) | 25.8%
O=C(C(=O)N1CCCC1)c1cn(CCCn2cc(C(=O)C(=O)N3CCCC3)c3cc(Br)ccc32)c2ccc(Br)cc12 | 61.6%
Cc1c(C(N)=O)sc2ncn(CC(=O)NN=C3CCCCC3)c(=O)c12 | 109%
Fc1ccc(-c2nc(-c3ccc(-c4nc5ccc(F)cc5[nH]4)cc3)no2)cc1 | 52.5%
Cc1cc2nc(CN)[nH]c2cc1C | 96.7%
N=C(N)c1ccc(-c2ccc(-c3cccs3)s2)cc1F | -68.5% (active)
Oc1c(C(Nc2cccc3ccccc23)c2ccccc2)ccc2cccnc12 (stereo unspecified) | 25.8%
CSc1ccc(/C=C2\C=C(CC(=O)NCc3ccc(C(=O)c4ccccc4)cc3)c3cc(F)ccc32)cc1 | -2.9% (active)
CCN(CC)c1ccc(/C=N/N=C(N)N)cc1 | 15.4%
CC(=O)O[C@@H]1CC2C(C)(C)CCCC2(C)C2=C1C(=O)C(C(C)C)=CC2=O (stereo partly specified) | 3.73% (active)
c1ccc(CCn2cccc2)nc1 | 101%
c1ccc(-c2nnn(-c3ccccc3)n2)cc1 | 71%
Cc1csc(N/N=C/c2ccncc2)n1 | 87.1%
COc1ccccc1CNCCCN1C(=O)c2ccc3c4c(ccc(c24)C1=O)C(=O)N(CCCCNCCCN)C3=O | -41.7% (active)
